Measured values from PubChem BioAssay (NCATS).
Records with an inconclusive call do not appear. Unmarked numbers belong to inactive results. Active and inactive are the calls of the source. Calls come from the whole dose curve; as a rule, active = well fitted inhibition curve with a large enough effect; inconclusive = small, poorly fitted or top-dose-only effect, or effect the other way; inactive = flat fitted curve, though single readings scatter.

Assay: Quantitative high throughput screen for delayed death inhibitors of the malarial parasite plastid, 48 hour incubation (AID 488752); note: nearly all actives have a fitted effect of over 65% in size
Settings: Plasmodium falciparum growth; series mostly up to 28.7 µM; activity change, negative = inhibition: at the top concentration
Description: NIH Molecular Libraries Probe Production Network [MLPCN]
NIH Chemical Genomics Center [NCGC]
Assay Provider: David Fidock and Eric Ekland, Columbia University
The goal of this screen is to discover new antimalarial compounds that act by inhibiting the development of the apicoplast in the malarial parasite Plasmodium falciparum. The biochemical processes that make this organelle essential for erythrocytic stage parasites are not well understood. However, antibiotics, such as azithromycin and tetracycline, which target the apicoplast translational machinery, have a potent antimalarial effect.
We have developed a cell-based assay that measures parasite growth based on the expression of an integrated copy of a firefly luciferase reporter. To detect small molecules that cause this 'delayed death' phenotype, erythrocytes infected with the luciferase-expressing parasites were incubated with compounds for either one or two generations, corresponding to 48 and 96 hours, respectively. Compounds that inhibit parasite growth in the second generation, but not the first, should be enriched in antimalarials that target the apicoplast. Growth inhibition is detected by a decrease in luciferase activity
Four microliters of culture medium (RPMI 1640 with 0.5% w/v Albumax (GIBCO), 24 mM sodium bicarbonate and 10 ug/mL gentamycin) were dispensed by a Multi-drop Combi into white solid 1536-well plates (Grenier) and 23 nL compound was added by a pin tool. Four microliters of infected erythrocytes (2% hematocrit, 0.1% parasitemia final concentration) in culture medium were dispensed and the plates incubated for 48 hours at 37 C in 5% CO2. Two microliters of luciferase detection reagent was added and luminescence was detected by a ViewLux (PerkinElmer) reader
% is set by controls: 0 for no effect and ±100 for the full control effect; potency is the fitted concentration of half-maximal effect.

| Structure (SMILES) | Potency | activity change, negative = inhibition [%] |
| --- | --- | --- |
| CCCNCC(O)COc1ccccc1C(=O)CCc1ccccc1 (stereo not given) | 2.33 µM (active) |  |
| CN1C2CCC1CC(OC(=O)C(CO)c1ccccc1)C2 (stereo not given) | inactive |  |
| CN(Cc1cnc2nc(N)nc(N)c2n1)c1ccc(C(=O)N[C@@H](CCC(=O)O)C(=O)O)cc1 |  | 18.4 |
| CC(C(=O)O)c1cccc(C(=O)c2ccccc2)c1 (stereo not given) |  | 7.06 |
| NC12CC3CC(CC(C3)C1)C2 |  | 2.3 |
| Nc1nc2c(ncn2COC(CO)CO)c(=O)[nH]1 |  | 8.62 |
| Clc1ccc(C(c2ccccc2Cl)C(Cl)Cl)cc1 (stereo not given) |  | 7.37 |
| CN1C(C(=O)Nc2ccccn2)=C(O)c2ccccc2S1(=O)=O |  | -24.2 |
| COc1cc2c(c(OC)c1OC)-c1ccc(OC)c(=O)cc1[C@@H](NC(C)=O)CC2 |  | 0.0161 |
| CC(CCc1ccc(O)cc1)NCCc1ccc(O)c(O)c1 (stereo not given) | 13.1 µM (active) |  |
| CCc1cccc2c3c([nH]c12)C(CC)(CC(=O)O)OCC3 (stereo not given) |  | 20.7 |
| Cn1c(=O)c2[nH]cnc2n(C)c1=O |  | -30.4 |
| CC(C)NCC(O)c1ccc(O)c(O)c1 (stereo not given) | inactive |  |
| COc1cc2nc(N3CCN(C(=O)C4COc5ccccc5O4)CC3)nc(N)c2cc1OC (stereo not given) | 4.15 µM (active) |  |
| Cn1cnc2c1c(=O)[nH]c(=O)n2C |  | 7.88 |
| NCCCCCC(=O)O |  | -0.606 |
| CC[N+](CC)(CC)CCOc1cccc(OCC[N+](CC)(CC)CC)c1OCC[N+](CC)(CC)CC |  | 23.9 |
| CCC1(C)CC(=O)NC1=O (stereo not given) |  | 19.8 |
| CCOC(=O)C(C)(C)Oc1ccc(Cl)cc1 |  | 21 |
| Cc1cn([C@H]2C=C[C@@H](CO)O2)c(=O)[nH]c1=O |  | -0.797 |

| Structure (SMILES) | Potency | activity change, negative = inhibition [%] |
| --- | --- | --- |
| NS(=O)(=O)c1cc2c(cc1Cl)NCNS2(=O)=O |  | 11.9 |
| CNCCCC12CCC(c3ccccc31)c1ccccc12 |  | -23.1 |
| NC(CO)C(=O)NNCc1ccc(O)c(O)c1O (stereo not given) |  | -15.2 |
| OCCN(CCO)c1nc(N2CCCCC2)c2nc(N(CCO)CCO)nc(N3CCCCC3)c2n1 | 9.28 µM (active) |  |
| NCCS(=O)(=O)O |  | -3.74 |
| Nc1nnc(-c2cccc(Cl)c2Cl)c(N)n1 |  | -1.39 |
| Cc1ccccc1N1C(=O)c2cc(S(N)(=O)=O)c(Cl)cc2NC1C (stereo not given) |  | 0.27 |
| COc1ccc2c(c1)c(CC(=O)O)c(C)n2C(=O)c1ccc(Cl)cc1 |  | 7.07 |
| COc1ccc(C2CNC(=O)C2)cc1OC1CCCC1 (stereo not given) |  | 3.39 |
| Cc1cnc(C(=O)NCCc2ccc(S(=O)(=O)NC(=O)NC3CCCCC3)cc2)cn1 |  | -6.09 |
| N[C@@H](Cc1c[nH]c2ccc(O)cc12)C(=O)O |  | 13.1 |
| Nc1ccn([C@H]2CC[C@@H](CO)O2)c(=O)n1 |  | 4.59 |
| CC(C)(Oc1ccc(C2CC2(Cl)Cl)cc1)C(=O)O (stereo not given) |  | 3.27 |
| CC1COc2c(N3CCN(C)CC3)c(F)cc3c(=O)c(C(=O)O)cn1c23 (stereo not given) |  | 6.25 |
| NC(=O)NO |  | 6.58 |
| CC(C)NCC(O)COc1ccc(CCOCC2CC2)cc1 (stereo not given) |  | 9.34 |
| CS(=O)(=O)Nc1ccc([N+](=O)[O-])cc1Oc1ccccc1 |  | 3.89 |
| CN1CCN2c3ccccc3Cc3ccccc3C2C1 (stereo not given) |  | -2.81 |
| COc1ccccc1OCC(O)CN1CCN(CC(=O)Nc2c(C)cccc2C)CC1 (stereo not given) |  | 3.84 |
| C[C@](N)(Cc1ccc(O)c(O)c1)C(=O)O |  | 8.92 |
